According to PubChem BioAssay AID1347418 (Sanford-Burnham Center for Chemical Genomics, 2020):
The whole screen tested about 1,300 compounds, of which about 750 (58%) were called active. The list shows a part of the results. A number with no mark means an inactive call.

Each molecule was assayed against Sulfhydryl oxidase 1 (Homo sapiens) (UniProt O00391) (assay: QSOX1 enzyme inhibitors, primary screen, biochemical, ROS-Glo H2O2 luminescence, HTS (AID 1347418)). Conditions: recombinant QSOX1, ROS-Glo H2O2 luminescence; at 12.5 µM; active compounds read high; active = any value above zero.
Sequence of Sulfhydryl oxidase 1 (Homo sapiens) (O00391 whole entry, looked up): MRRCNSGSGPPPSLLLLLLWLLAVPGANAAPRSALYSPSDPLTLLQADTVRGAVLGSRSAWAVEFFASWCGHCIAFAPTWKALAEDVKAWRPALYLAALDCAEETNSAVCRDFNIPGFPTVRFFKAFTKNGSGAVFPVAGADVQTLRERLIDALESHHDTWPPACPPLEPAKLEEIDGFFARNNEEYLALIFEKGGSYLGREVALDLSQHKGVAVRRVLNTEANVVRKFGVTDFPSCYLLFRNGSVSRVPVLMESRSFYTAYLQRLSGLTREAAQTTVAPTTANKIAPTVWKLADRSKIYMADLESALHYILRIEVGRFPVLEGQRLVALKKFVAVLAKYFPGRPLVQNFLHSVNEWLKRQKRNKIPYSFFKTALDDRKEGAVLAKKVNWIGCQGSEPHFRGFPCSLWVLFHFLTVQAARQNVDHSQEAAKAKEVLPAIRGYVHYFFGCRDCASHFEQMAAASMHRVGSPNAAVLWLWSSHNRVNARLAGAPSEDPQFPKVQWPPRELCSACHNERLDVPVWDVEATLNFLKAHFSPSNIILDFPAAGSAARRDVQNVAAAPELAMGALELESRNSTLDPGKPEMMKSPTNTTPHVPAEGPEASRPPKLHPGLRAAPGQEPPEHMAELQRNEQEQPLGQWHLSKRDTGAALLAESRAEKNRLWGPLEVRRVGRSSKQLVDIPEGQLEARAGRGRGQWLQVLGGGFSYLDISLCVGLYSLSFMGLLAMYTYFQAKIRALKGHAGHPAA

Compound	inhibition
CN(C)CCCN1c2ccccc2CCc2ccc(Cl)cc21	2.6% (active)
CN(Cc1cnc2nc(N)nc(N)c2n1)c1ccc(C(=O)N[C@@H](CCC(=O)O)C(=O)O)cc1	-2.2%
CCN1C(=O)C=CC1=O	-3.8%
CC(C)(Oc1ccc(CCNC(=O)c2ccc(Cl)cc2)cc1)C(=O)O	-3.3%
CC1(C)CCC2=C(O1)c1ccccc1C(=O)C2=O	40.5% (active)
Nc1ncn([C@@H]2O[C@H](CO)[C@H](O)C2O)c(=O)n1 (some centres undefined)	-0.8%
COc1cc([C@@H]2c3cc4c(cc3[C@H](O)C3COC(=O)[C@@H]32)OCO4)cc(OC)c1OC (some centres undefined)	1.1% (active)
CCN(CC)CCNC(=O)c1ccc(NC(C)=O)cc1	0.3% (active)
CNC(=O)Oc1ccc2c(c1)[C@]1(C)CCN(C)[C@@H]1N2C	2.6% (active)
CCN1CCCC1CNC(=O)c1cc(S(N)(=O)=O)ccc1OC (centres undefined)	3.2% (active)
COc1cc2nc(N3CCN(C(=O)C4COc5ccccc5O4)CC3)nc(N)c2cc1OC (centres undefined)	4.9% (active)
CNCCCC1c2ccccc2C=Cc2ccccc21	-4.7%
O=C1c2ccccc2C(=O)c2c(NCCc3ccc(O)cc3)ccc(NCCc3ccc(O)cc3)c21	11% (active)
CCCCCCCCCCC/C=C\C(C)(C)/C=C\CCCC(=O)O	9.1% (active)
CC(=O)NNC(=O)N1Cc2ccccc2Oc2ccc(Cl)cc21	2.6% (active)
CNCCC(Oc1ccccc1OC)c1ccccc1 (centres undefined)	-2.5%
Cn1c(=O)c2c(nc(/C=C/c3cccc(Cl)c3)n2C)n(C)c1=O	11.3% (active)
Nc1ncnc2c1ncn2[C@@H]1O[C@H](CO)[C@H](O)C1O (some centres undefined)	-0.5%
O=c1c(O)c(-c2ccc(O)cc2O)oc2cc(O)cc(O)c12	41.5% (active)
O=C(O)C1CCCN(CCC=C(c2ccccc2)c2ccccc2)C1 (centres undefined)	-3.9%
Nc1ccc2c3c(cccc13)C(=O)NC2=O	7.4% (active)
CC(C)N(CCC(=O)c1ccc2ccccc2c1)Cc1ccccc1	-1.7%

Compound	inhibition
CN(C)CCCN1c2ccccc2Sc2ccc(Cl)cc21	39.2% (active)
CCCC(=O)NCCc1c2n(c3ccc(OC)cc13)CCCc1ccccc1-2	15% (active)
C=C[C@H]1CN2CC[C@@H]1C[C@@H]2[C@H](O)c1ccnc2ccc(OC)cc12	-1.1%
C=C(C)C1CC=C(C(=O)O)CC1 (centres undefined)	-1.3%
COc1ccc(NC(=O)/C=C/c2ccc(Cl)cc2)cc1	12.1% (active)
Nc1ncnc2c1nc(Sc1ccc(Cl)cc1)n2C1OC2COP(=O)(O)O[C@@H]2[C@@H]1O (some centres undefined)	1.8% (active)
C[C@@H]1C(=O)NC2=Nc3cccc(Cl)c3CN21	-4.6%
NC1CCN(O)C1=O (centres undefined)	1.1% (active)
CCCCCN(C)CCC(O)(P(=O)(O)O)P(=O)(O)O	0.6% (active)
O=C(O)Cc1ccc(O)c(O)c1	5.6% (active)
O=C(O)C1=CC(=C(c2ccc(O)c(C(=O)O)c2)c2ccc(O)c(C(=O)O)c2)C=CC1=O	17.4% (active)
CNCCCC12CCC(c3ccccc31)c1ccccc12	-2.7%
N[C@H](CO)C(=O)O	1.4% (active)
N[C@@H](CCCC(=O)O)C(=O)O	6.7% (active)
CC(C)NC[C@H](O)COc1ccc(CC(N)=O)cc1	5.2% (active)
O=c1[nH]c2cc([N+](=O)[O-])c([N+](=O)[O-])cc2[nH]c1=O	2.2% (active)
CSc1nc(N)c2ncn([C@@H]3O[C+](COP(=O)([O-])OP(=O)(O)O)[C@H](O)C3O)c2n1 (some centres undefined)	0.7% (active)
N[C@H]1CONC1=O	-12.9%
COc1ccc(Cl)cc1C(=O)NCCc1ccc(S(=O)(=O)NC(=O)NC2CCCCC2)cc1	-5.6%
Clc1ccc2c(c1)C(N1CCNCC1)=Nc1ccccc1O2	2.5% (active)
CSc1ccc2c(c1)N(CCC1CCCCN1C)c1ccccc1S2 (centres undefined)	46.5% (active)
CCNc1nc2c(ncn2[C@H]2C[C@H](O)[C@@H](CO)O2)c(=O)[nH]1	-0.7%

Compound	inhibition
C=CC[C@H](N)C(=O)O	4.9% (active)
CN1CCC[C@H]1c1cccnc1	-0.6%
CN(C(=O)CCCOc1ccc2[nH]c(=O)ccc2c1)C1CCCCC1	-1.6%
CC(/C=C/c1cccc(Oc2ccc(F)cc2)c1)N(O)C(N)=O (centres undefined)	2.4% (active)
CCOC(=O)Nc1ccc(NCc2ccc(F)cc2)nc1N	9.8% (active)
CCOC(=O)c1ncn2c1CN(C)C(=O)c1cc(F)ccc1-2	0.3% (active)
Nc1nc(Cl)nc2c1ncn2[C@@H]1O[C@H](CO)[C@H](O)C1O (some centres undefined)	-0.3%
CCn1cc(C(=O)O)c(=O)c2cc3c(cc21)OCO3	2.6% (active)
CCCOC(=O)c1c(-c2ccccc2)nc(CC)c(C(=O)SCC)c1CCC	-3.6%
CC(C)NCC(O)COc1ccc(CCOCC2CC2)cc1 (centres undefined)	-0.5%
CC(C)(C)NCC(O)COc1nsnc1N1CCOCC1 (centres undefined)	3.3% (active)
O=c1n(CCCN2CCN(c3cccc(Cl)c3)CC2)nc2ccccn12	8.6% (active)
O=C1C(SCCO)=C(SCCO)C(=O)c2ccccc21	-58.7%
CC[C@@H]1Cc2cc(O)ccc2C2=C1c1ccc(O)cc1C[C@H]2CC	41.5% (active)
Cc1ccccc1N1C(=O)c2cc(S(N)(=O)=O)c(Cl)cc2NC1C (centres undefined)	0.3% (active)
O=c1onc2n1-c1cc(Br)ccc1OC2	-0.8%
NC(=O)C(=O)O	-8.6%
CN(CC[C@@H](Oc1ccc(C(F)(F)F)cc1)c1ccccc1)CC(=O)O	6.8% (active)
O=c1oc(Cl)c(Cl)c2ccccc12	-1.8%
O=c1[nH]c2cc(C(F)(F)F)ccc2n1-c1cc(C(F)(F)F)ccc1O	1.4% (active)
